The target of test [1] is Guanine nucleotide-binding protein G(i) subunit alpha-1 (Homo sapiens) (UniProt P63096). As to the kind of experiment: qHTS Assay for Inhibitors of RGS12 GoLoco Motif Activity (Green Fluorophore) (AID 879).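 Note: 0% = labeled peptide with Gαi1 and full inhibition = labeled peptide alone without protein; negative values mean loss of peptide binding seen as reduced polarization.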 The method, boiled down:
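Fluorescence polarization assay: 50 nM Gαi1 with 10 nM FITC-labeled RGS12 GoLoco peptide in 10 mM Tris pH 7.5, 150 mM NaCl, 0.1 mM GDP, 0.05% NP40, 10 min at room temperature with compound.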
A general note: Quantitative high-throughput screening tests each substance at several concentrations.

Test [2] deals with Muscarinic acetylcholine receptor M1 (Rattus norvegicus) (UniProt P08482). Description: qHTS Assay for Antagonists of Acetylcholine Muscarinic M1 Receptor: Kinetic Measurement of Intracellular Calcium Response (AID 943). Note: nearly all actives have a fitted effect of over 75% in size. Note: potency is the fitted concentration of half-maximal effect. The method, boiled down:
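Rat M1-CHO cells, 2000/well, overnight → Fluo-4 no-wash dye with probenecid, 1 h 37C → compound 10 min, room temp → basal read 6 s → carbachol EC80 (100 nM) → 4 min kinetic read; peak/basal.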

Test [3] has as its target Alpha-galactosidase A (Homo sapiens) (UniProt P06280). As to the kind of experiment: Counterscreen for Glucocerebrosidase Inhibitors: qHTS Assay for Human alpha-Galactosidase at pH 4.5 (AID 992). Note: 0% is about no effect. The method, boiled down:
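Human enzyme (2 nM) with 80 uM 4-methylumbelliferyl alpha-D-galactopyranoside in 50 mM citric acid, 0.005% Tween-20, pH 4.5, 20 min at room temperature. Compounds 0.7 nM–77 uM; fluorescence Ex 365/Em 440 after pH 10 stop; AC50 from Hill fits.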
(The purpose of a counterscreen is to sort out artefacts and off-target activity.)

The nature of test [4]: Counterscreen qHTS for small molecule stabilizers of the endoplasmic reticulum resident proteome: GLuc-NoTag assay (AID 1508627).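 Note: SH-SY5Y cells given compound then 100 nM thapsigargin to empty ER calcium; series mostly up to about 76 µM; 0% = thapsigargin alone and -100% = DMSO vehicle control.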 The method, boiled down: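 SH-SY5Y cells stably expressing constitutively secreted GLuc (no SERCaMP tag) were pre-incubated 5 h, treated with compound for 19 h, then 100 nM thapsigargin for 4 h at 37C; medium GLuc read by coelenterazine luminescence.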

In test [5] the target is Phospholipid hydroperoxide glutathione peroxidase GPX4 (Homo sapiens) (UniProt P36969). Description: Primary qHTS Assay for Inhibitors of Recombinant Selenoprotein Glutathione Peroxidase 4 (GPX4) (AID 1845192). Note: nearly all actives have a fitted effect of over 65% in size. The settings on record: outcome: dose series up to 50 µM unless noted. The method in brief:
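GR-coupled readout: 100 nM GR, 1 mM GSH, 0.5 mM NADPH; NADPH fluorescence (ex 340/em 450 nm) read at t=0 and after 15 min RT. GPX4 200 nM, preincubated 30 min with compound; substrate 0.5 mM CHP.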

The nature of test [6]: Validation of Assay for Modulators of Lamin A Splicing (AID 1459; active = well fitted curve in the direction sought with a large enough effect in the signal ratio; the % refers to the signal ratio;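 note: cells exposed to compound for two days before reading; 0% is about no effect; ratio rise marks activators and ratio drop marks inhibitors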). The method in brief:
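Dual-reporter HeLa S3 line (lamin A-EGFP minigene, DsRed2) treated with compounds 48 hrs, 0.5% DMSO final. Endpoint: EGFP/DsRed2 total intensity ratio from laser-scanning microplate cytometry.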

Test [7] has as its target DNA repair nuclease/redox regulator APEX1 (Homo sapiens) (UniProt P27695). As to the kind of experiment: qHTS Validation Assay for Inhibitors of the Human Apurinic/apyrimidinic Endonuclease 1 (APE1) (AID 1705;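 note: TAMRA fluorescence gain over two minutes as APE1 cuts a quenched THF abasic duplex; series mostly up to about 57 µM; % is set by controls: 0 for no effect and ±100 for the full control effect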). The method in brief: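 Substrate: 50 nM final fluorophore/quencher THF-abasic duplex. Enzyme preincubated with compounds 15 min, RT. Progress derived from fluorescence difference, third minus first kinetic read.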

The nature of test [8]: Counterscreen for APE1 Inhibitors: Fluorescent Dye Displacement Validation Assay (AID 1707).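 Note: plate controls were ThO with dsDNA and no compound for no effect and ThO without dsDNA for full effect.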 The method, boiled down:
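Thiazole Orange (250 nM) bound to 50 nM TAMRA-labelled dsDNA with tetrahydrofuran abasic site; displacement by DNA-binding compounds lowers fluorescence. Buffer 50 mM Tris-HCl pH 7.5, 50 mM NaCl, 2 mM MgCl2, 0.01% Tween-20; endpoint read at 480/540 nm.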

Test [9] deals with Endonuclease 4 (Escherichia coli (strain K12)) (UniProt P0A6C1). Description: Counterscreen for APE1 Inhibitors: qHTS Validation Assay for Inhibitors of Endonuclease IV (AID 1708). Note: % is set by controls: 0 for no effect and ±100 for the full control effect. The method in brief:
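Concentration-response counterscreen run identically to the APE1 assay: 15 min room-temperature preincubation of 2 nM enzyme with compound, reaction started with 50 nM quenched abasic DNA, progress taken from kinetic fluorescence.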

Test [10] can be described thus: qHTS for differential inhibitors of proliferation of Plasmodium falciparum line 7G8 (AID 1815).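 Note: parasite growth measured after three days of incubation.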 Note: potency is the fitted concentration of half-maximal effect.
The nature of test [11]: qHTS for differential inhibitors of proliferation of Plasmodium falciparum line 3D7 (AID 1876). Note: potency is the fitted concentration of half-maximal effect.
Test [12] is described as follows: qHTS for differential inhibitors of proliferation of Plasmodium falciparum line D10 (AID 1877).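 Note: parasites grown with compound for 72 h before DNA staining.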 Note: potency is the fitted concentration of half-maximal effect.
Test [13] in a line: qHTS for differential inhibitors of proliferation of Plasmodium falciparum line HB3 (AID 1886).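 Note: parasites grown with compound for 72 h before SYBR Green readout.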 Note: potency is the fitted concentration of half-maximal effect. The settings on record: Potency: Plasmodium falciparum HB3 proliferation inhibition.
The target in test [14] is ATP-dependent DNA helicase Q1 (Homo sapiens) (UniProt P46063). As to the kind of experiment: qHTS Validation Assay for Inhibitors of RecQ-Like Dna Helicase 1 (RECQ1) (AID 2353).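 Note: plate controls were DMSO vehicle for no effect and enzyme-free control for full effect.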 The method in brief: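 50 nM RECQ1T1 preincubated 15 min with compound in Tris pH 8.0 buffer with MgCl2, DTT, Tween-20 and 2.5 ug/ml poly(dI-dC); started with 200 nM TAMRA/BHQ-2 forked duplex and 2 mM ATP. Unwinding read as fluorescence (525/598 nm), two reads 2 h apart.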

Test [15] is described as follows: Validation screen for small molecules that induce DNA re-replication in MCF 10A normal breast cells (AID 463097). Note: 0% is about no effect; nearly all actives have a fitted effect of over 60% in size. The method in brief:
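Following 48 hr compound incubation (37 C, 5% CO2), MCF 10A cells receive Hoechst for 40 min at 37 C. Nuclei are then scanned (excitation 405 nm, emission 500-530 nm) for total fluorescence intensity.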

The nature of test [16]: Quantitative high throughput screen for delayed death inhibitors of the malarial parasite plastid, 96 hour incubation (AID 488745). Note: nearly all actives have a fitted effect of over 70% in size. Note: potency is the fitted concentration of half-maximal effect. The method, boiled down:
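Infected erythrocytes were added to compound in Albumax-supplemented RPMI 1640 at 0.1% parasitemia and 2% hematocrit (final), incubated 96 h at 37 C under 5% CO2, then luciferase reagent was added and luminescence measured.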

Test [17] in a line: Quantitative high throughput screen for delayed death inhibitors of the malarial parasite plastid, 48 hour incubation (AID 488752). Note: nearly all actives have a fitted effect of over 65% in size. Note: potency is the fitted concentration of half-maximal effect. The method in brief: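 Readout is firefly luciferase luminescence from a reporter integrated into the parasite genome, with lower signal taken as inhibited growth. Infected red cells (0.1% parasitemia, 2% hematocrit final) are cultured with compound for one 48 h cycle at 37 C.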

For test [18], the target named is M-phase phosphoprotein 8 (Homo sapiens) (UniProt Q99549). Description: qHTS Validation Assay for Inhibitors for MPP8 Chromodomain Interactions with Methylated Histone Tails (AID 488949).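 Note: AlphaScreen signal from MPP8 chromodomain bound to biotinylated H3K9me3 peptide; top concentration of the series differs between compounds; % is set by controls: 0 for no effect and ±100 for the full control effect; nearly all actives have a fitted effect of over 55% in size.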 The method in brief: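 Chemiluminescent proximity assay: histidine-tag capture via nickel acceptor beads, biotin peptide via streptavidin donor beads. Protein and peptide each at 50 nM, pH 7.4, with 30 min incubations at room temperature for complex formation, compound exposure and bead binding.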

In test [19] the target is Thyrotropin receptor (Homo sapiens) (UniProt P16473). Description: qHTS Assay for Antagonists of the Thyroid Stimulating Hormone Receptor (AID 488980). Note: series mostly up to about 58 µM; 0% is about no effect. The method, boiled down:
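Inhibition of TSH-stimulated cAMP accumulation was quantified by homogeneous time-resolved FRET in TSHR-transfected HEK293 cells. Agonist: TSH, 4 nM final (EC80).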

In test [20] the target is Thyrotropin-releasing hormone receptor (Homo sapiens) (UniProt P34981). As to the kind of experiment: qHTS for Small Molecule Agonists and Allosteric Enhancers of Human TRH Receptor: Validation Screen for Agonists (AID 493127;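 active = calcium activation more than 3 SD above the typical response in the agonist read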;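 note: intracellular calcium rise by fluo-8 fluorescence before TRH EC20 addition; 0% is about no effect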). The settings on record: TRH receptor agonist cell assay; at 2 µM; stronger effect = higher value. The method, boiled down:
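Cells 2000/well, 10% FCS, 18 h 33.5C/5% CO2 → fluo-8 Ca dye, RT 30 min–1.5 h → FDSS baseline 10 × 1 s → compound added → 230 cycles (1 s/cycle) agonist mode. TRH controls.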

Values without a mark were called inactive. Inconclusive results are not listed. The source made the active and inactive calls. Unless noted, calls come from the whole dose curve; as a rule, active = well fitted curve in the direction sought with a large enough effect; inconclusive = small, poorly fitted or top-dose-only effect, or another doubt; inactive = no such curve, though single readings can be large; an effect the other way counts as inactive or inconclusive.

outcome, Potency and activation data for nine compounds are collected here from PubChem BioAssay (NCATS).

Chain of Muscarinic acetylcholine receptor M1 (Rattus norvegicus) (P08482 whole entry, looked up): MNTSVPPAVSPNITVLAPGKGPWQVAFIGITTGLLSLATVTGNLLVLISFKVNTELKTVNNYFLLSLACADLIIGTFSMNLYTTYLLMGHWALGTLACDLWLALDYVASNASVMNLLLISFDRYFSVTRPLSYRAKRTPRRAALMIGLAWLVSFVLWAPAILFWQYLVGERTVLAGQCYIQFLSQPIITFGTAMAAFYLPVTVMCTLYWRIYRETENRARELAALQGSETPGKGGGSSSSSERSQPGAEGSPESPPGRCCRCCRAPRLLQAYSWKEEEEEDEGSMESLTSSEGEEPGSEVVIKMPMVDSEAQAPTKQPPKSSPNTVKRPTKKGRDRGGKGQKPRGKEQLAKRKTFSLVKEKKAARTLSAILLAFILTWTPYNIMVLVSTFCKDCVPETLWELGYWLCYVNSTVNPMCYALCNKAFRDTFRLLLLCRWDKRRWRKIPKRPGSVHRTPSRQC
Chain of Guanine nucleotide-binding protein G(i) subunit alpha-1 (Homo sapiens) (P63096 whole entry, looked up): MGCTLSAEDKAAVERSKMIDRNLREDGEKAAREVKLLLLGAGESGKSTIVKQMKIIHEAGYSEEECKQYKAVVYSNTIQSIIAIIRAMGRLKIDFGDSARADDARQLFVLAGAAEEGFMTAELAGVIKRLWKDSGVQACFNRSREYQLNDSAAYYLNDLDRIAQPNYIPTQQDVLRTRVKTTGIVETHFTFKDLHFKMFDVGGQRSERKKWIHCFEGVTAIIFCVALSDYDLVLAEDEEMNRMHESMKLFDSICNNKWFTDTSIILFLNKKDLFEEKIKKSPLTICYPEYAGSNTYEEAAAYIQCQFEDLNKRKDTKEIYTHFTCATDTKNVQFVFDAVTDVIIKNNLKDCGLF
Chain of Phospholipid hydroperoxide glutathione peroxidase GPX4 (Homo sapiens) (P36969 whole entry, looked up): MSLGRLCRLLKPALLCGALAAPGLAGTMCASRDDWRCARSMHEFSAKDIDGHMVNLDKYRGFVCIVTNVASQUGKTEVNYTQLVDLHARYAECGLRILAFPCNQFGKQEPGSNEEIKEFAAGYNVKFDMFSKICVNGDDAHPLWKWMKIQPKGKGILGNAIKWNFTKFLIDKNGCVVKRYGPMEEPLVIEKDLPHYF
Chain of Alpha-galactosidase A (Homo sapiens) (P06280 whole entry, looked up): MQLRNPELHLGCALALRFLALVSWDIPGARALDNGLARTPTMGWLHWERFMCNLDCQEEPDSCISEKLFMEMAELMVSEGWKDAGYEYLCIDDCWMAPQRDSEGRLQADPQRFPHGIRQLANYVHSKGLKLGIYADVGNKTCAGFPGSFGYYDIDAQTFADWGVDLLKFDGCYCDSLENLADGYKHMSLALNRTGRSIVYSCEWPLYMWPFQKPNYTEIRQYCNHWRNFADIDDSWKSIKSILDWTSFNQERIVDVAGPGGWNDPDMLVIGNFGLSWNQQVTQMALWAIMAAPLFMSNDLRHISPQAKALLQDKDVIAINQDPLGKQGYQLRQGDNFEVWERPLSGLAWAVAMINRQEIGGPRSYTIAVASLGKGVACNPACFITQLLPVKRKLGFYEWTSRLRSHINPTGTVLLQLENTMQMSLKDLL
Chain of Thyrotropin receptor (Homo sapiens) (P16473 whole entry, looked up): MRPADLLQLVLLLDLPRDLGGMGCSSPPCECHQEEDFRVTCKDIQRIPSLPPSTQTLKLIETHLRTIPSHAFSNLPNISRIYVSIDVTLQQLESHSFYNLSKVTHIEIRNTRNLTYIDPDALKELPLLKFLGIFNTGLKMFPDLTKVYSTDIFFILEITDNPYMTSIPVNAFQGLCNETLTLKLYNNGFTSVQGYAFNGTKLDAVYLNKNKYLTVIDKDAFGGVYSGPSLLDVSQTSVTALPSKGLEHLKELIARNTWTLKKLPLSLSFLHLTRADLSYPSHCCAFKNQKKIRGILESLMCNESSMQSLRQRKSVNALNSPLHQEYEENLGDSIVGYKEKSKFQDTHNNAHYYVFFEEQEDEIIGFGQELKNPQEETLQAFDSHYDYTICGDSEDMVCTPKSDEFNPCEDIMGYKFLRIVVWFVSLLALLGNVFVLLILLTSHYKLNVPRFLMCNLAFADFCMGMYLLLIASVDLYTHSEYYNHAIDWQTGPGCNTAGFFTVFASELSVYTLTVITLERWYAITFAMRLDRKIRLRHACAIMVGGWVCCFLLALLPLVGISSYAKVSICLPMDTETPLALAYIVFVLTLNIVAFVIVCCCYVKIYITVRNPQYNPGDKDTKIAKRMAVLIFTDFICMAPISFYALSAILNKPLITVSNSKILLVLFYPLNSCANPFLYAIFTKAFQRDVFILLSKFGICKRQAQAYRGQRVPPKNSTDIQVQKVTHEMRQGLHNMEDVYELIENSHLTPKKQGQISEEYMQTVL
Chain of ATP-dependent DNA helicase Q1 (Homo sapiens) (P46063 whole entry, looked up): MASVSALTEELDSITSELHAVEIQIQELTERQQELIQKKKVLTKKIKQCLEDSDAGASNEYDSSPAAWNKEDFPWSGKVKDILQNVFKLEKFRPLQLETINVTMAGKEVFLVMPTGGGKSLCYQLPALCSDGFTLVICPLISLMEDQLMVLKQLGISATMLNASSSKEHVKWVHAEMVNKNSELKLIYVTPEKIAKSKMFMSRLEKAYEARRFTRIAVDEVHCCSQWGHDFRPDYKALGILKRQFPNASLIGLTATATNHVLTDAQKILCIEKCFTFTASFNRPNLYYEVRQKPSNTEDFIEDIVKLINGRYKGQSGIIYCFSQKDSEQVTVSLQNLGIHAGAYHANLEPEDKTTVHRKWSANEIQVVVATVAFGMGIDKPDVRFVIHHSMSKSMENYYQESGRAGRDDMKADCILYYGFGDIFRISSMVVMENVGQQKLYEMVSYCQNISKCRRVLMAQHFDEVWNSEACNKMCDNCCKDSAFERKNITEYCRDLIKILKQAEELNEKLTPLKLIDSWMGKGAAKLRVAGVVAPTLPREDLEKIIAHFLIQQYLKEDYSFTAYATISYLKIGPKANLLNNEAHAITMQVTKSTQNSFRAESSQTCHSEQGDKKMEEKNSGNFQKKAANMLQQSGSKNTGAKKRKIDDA
Chain of M-phase phosphoprotein 8 (Homo sapiens) (Q99549 whole entry, looked up): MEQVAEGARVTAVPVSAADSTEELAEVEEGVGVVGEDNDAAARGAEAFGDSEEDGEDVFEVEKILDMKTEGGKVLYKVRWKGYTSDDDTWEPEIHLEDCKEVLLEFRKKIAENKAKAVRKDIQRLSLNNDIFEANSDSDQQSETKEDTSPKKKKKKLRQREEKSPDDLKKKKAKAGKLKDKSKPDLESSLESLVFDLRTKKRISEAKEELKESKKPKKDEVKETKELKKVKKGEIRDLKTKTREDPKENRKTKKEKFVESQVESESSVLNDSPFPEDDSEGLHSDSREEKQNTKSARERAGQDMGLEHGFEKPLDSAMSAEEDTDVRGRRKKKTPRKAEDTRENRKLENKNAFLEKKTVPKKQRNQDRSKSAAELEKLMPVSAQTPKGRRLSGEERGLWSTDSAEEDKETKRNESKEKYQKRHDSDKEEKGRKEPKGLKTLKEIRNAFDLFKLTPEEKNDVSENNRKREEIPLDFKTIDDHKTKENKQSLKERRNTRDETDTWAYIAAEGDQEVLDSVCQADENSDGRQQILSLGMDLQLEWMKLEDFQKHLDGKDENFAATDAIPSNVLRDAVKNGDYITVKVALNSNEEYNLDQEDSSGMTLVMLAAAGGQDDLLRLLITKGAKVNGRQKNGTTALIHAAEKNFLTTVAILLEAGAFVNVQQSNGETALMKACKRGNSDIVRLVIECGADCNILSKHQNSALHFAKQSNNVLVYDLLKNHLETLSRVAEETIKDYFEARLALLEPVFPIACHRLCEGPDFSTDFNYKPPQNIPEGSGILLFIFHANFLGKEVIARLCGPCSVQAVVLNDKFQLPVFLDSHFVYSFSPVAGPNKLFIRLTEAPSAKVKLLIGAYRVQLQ
Chain of DNA repair nuclease/redox regulator APEX1 (Homo sapiens) (P27695 whole entry, looked up): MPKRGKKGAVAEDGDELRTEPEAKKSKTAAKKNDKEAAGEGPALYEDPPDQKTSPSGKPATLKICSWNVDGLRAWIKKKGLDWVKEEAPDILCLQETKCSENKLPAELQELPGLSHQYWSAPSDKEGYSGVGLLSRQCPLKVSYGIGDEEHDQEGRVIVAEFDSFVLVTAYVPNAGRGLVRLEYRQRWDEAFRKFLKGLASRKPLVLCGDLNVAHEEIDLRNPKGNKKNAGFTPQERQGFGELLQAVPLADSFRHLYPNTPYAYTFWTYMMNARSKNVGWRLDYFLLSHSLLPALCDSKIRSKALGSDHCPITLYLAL
Chain of Thyrotropin-releasing hormone receptor (Homo sapiens) (P34981 whole entry, looked up): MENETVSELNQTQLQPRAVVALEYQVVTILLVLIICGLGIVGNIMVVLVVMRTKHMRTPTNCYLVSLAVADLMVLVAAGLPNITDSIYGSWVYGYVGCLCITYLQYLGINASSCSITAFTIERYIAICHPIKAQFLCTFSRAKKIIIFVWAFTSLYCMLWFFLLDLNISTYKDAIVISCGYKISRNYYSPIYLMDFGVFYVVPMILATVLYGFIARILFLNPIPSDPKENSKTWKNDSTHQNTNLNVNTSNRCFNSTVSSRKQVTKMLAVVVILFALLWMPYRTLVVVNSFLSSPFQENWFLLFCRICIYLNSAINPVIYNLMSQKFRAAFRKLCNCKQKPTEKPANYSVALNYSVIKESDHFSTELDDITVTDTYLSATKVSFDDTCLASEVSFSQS

Turning to `CSc1ccc2c(c1)[C@H](N1CCN(C)CC1)Cc1ccccc1S2`, the outcome in test [1] and in test [3] was inactive. The Potency in test [2] was 2.24 µM (active). For the same compound, the Potency entry in test [4] was “inactive”.
In the case of `NC(N)=NN=Cc1c(Cl)cccc1Cl`, in test [1], the result was inactive.
For the compound `CC(N)=NCCC[C@H](N)C(=O)O`, the Potency result in test [2] is “inactive”. Also, the compound was called inactive in test [3].
On to `COc1ccc2c(c1)CC[C@@H]1[C@@H]2CC[C@]2(C)[C@@H](NCCCCCCN3C(=O)C=CC3=O)CC[C@@H]12`, for which the Potency result in test [5] is “inactive”.
For `CC(N)=NCc1cccc(CN)c1`, the compound was classed as inactive in test [1], in test [6] and in [19]. The Potency result in test [7], in test [8], in test [9], in test [10], in test [11] and in test [12] was “inactive” each time. Moreover, the Potency entry in [13], in test [14], in [15], in test [16], in test [17] and in test [18] was “inactive” each time. Also, the activation in test [20] was -0.25%.
As for `C=C[C@H]1CN2CCC1C[C@@H]2C(O)c1ccnc2ccc(OC)cc12` (stereo partly drawn), the Potency result in test [4] was “inactive”.
Turning to `N[C@H](Cc1cnc[nH]1)C(=O)O`, the Potency entry in test [5] was “inactive”.
As for `CN1C[C@H](C(=O)N[C@]2(C)O[C@@]3(O)[C@H]4CCCN4C(=O)[C@H](Cc4ccccc4)N3C2=O)C[C@H]2c3cccc4[nH]cc(c34)C[C@@H]21`, the Potency result in [4] is “inactive”.
With `COC(=O)c1c(-c2cc(OC)c(OC)c(OC)c2)c2ccnc(OCc3ncccn3)c2c(=O)n1Cc1ccnc(C)c1`, the Potency result in [2], in test [7], in test [8], in test [9], in test [14] and in test [15] was “inactive” throughout. Moreover, the Potency result in test [18] is “inactive”. Moreover, the outcome in test [6] and in test [19] was inactive. Further, the Potency is 3.98 µM (active) in [10]; 2 µM (active) in test [11]; 4.47 µM (active) in [12]; 2.82 µM (active) in [13]; 5.86 µM (active) in test [16]; 9.28 µM (active) in test [17]. Moreover, in [20], the activation was 0.438%.
